In the library only some 2% were active in any assay of this set; here they are far more common.
Shn3 inh set2 = inhibitors of Schnurri-3 3'UTR reporter in osteoblasts | Clone20 osteoblast Shn3 3'UTR firefly luciferase, 24 h | inhibition, % at 12.5 µM | 360,000 compounds, 0.52% hits | AID 588674;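 active means mean inhibition of at least 75% with every replicate also reaching 75%; inconclusive means mean inhibition at least 75% but some replicate below; inactive means mean inhibition below 75%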
697 NFkB inh = inhibitors of the PMA/ionomycin-induced NF-kB reporter in 697 B cells; 697 B-cell NF-kB luciferase reporter, 16 h; inhibition, % at 4 µM; 330,000 compounds, 0.33% hits; in the data active means inhibition above about 35%
Beta cell apopt = blocks beta cell apoptosis; INS-1E cytokine-induced death, ATP luminescence, 48 h; percent of positive-control rescue, neutral wells zero; protection from apoptosis, % (test concentration not listed); 300,000 compounds, 0.8% hits;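 active means Every replicate reaches about 75%, or at least half do and their mean reaches it too, limit read from the data; inconclusive means At least half of replicates reach the limit but their mean does not; inactive means Under half of replicates reach the limit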;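 further: higher means more ATP so stronger rescue from cytokine killing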
Jurkat NFkB inh = lowers PMA/ionomycin-induced NF-kB signal in Jurkat cells. AID 435003. inhibition, % at 4 µM. PMA/ionomycin-induced NF-kB luciferase reporter, luminescence. 330,000 compounds, 0.53% hits; in the data active means inhibition above about 50%
Calb FLC = C. albicans growth modulation with fluconazole | 300,000 compounds, 0.57% hits | growth inhibition, % (test concentration not listed) | C. albicans CaCi-2 (fluconazole-resistant clinical isolate) + fluconazole, Alamar Blue growth, 48 h;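 active means growth inhibition above about 58% in most replicates, limit read from the data, passing the limit was not always enough; inconclusive means exactly half the replicates above a set limit; inactive means most replicates below a set limit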;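 further: all wells also contain fluconazole at 8 µg/ml as a sub-toxic cotreatment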
697 NFkB conf = inhibitors of the PMA/ionomycin-induced NF-kB reporter in 697 B cells, retest; shares compounds with 697 NFkB inh; 697 B-cell NF-kB luciferase, 16 h; inhibition, % at 4 µM; 2,000 compounds, 35% hits; in the data active means inhibition mostly above about 28%, no sharp cut-off; inactive means mostly below about 22%
Of the large screens only hits and unclear results are named; the others gave an inactive call (follow-up assays come after a bar, where shown).

CCc1sc(C(=O)Nc2cccc(-n3cnnn3)c2)cc1C	697 NFkB inh 37 (no result: Calb FLC) | 697 NFkB conf 39
COc1ccc(Cn2ccnc2SCC(=O)Nc2ccccc2OC)cc1	none
Cc1cc(C)cc(NC(=O)C2CCN(S(=O)(=O)c3ccc4c(c3)NC(=O)C(C)S4)CC2)c1 (stereo unspecified)	none
Cc1nc(CCNC(=O)C2CCC(=O)N(Cc3ccc(Cl)cc3)C2)sc1C (stereo unspecified)	none (no result: Beta cell apopt)
CCOC(=O)/C=C(\C)Sc1cc(O)c2ccccc2c1O	none (no result: 697 NFkB inh, Beta cell apopt, Jurkat NFkB inh, Calb FLC)
CC(=O)c1sc(NC(=O)C2CCN(c3ncnc4sc(C)c(C)c34)CC2)nc1-c1ccccc1	none (no result: Beta cell apopt)
O=C(O)/C=C/c1cn(-c2ccccc2)nc1-c1ccccc1	none
COCCNC(=O)c1c(N)n(-c2cccc(C)c2)c2nc3ccccc3nc12	697 NFkB inh 35.1 | 697 NFkB conf inactive
c1ccc(C[n+]2cccc3c4ccccc4ccc32)cc1	none
COc1cc(C(=O)OC(C)C(=O)Nc2ccc3c(c2)OCO3)ccc1OCc1c(C)noc1C (stereo unspecified)	none (no result: Beta cell apopt)
CC(=O)N1CC(C)Oc2ccc(S(=O)(=O)NC(CC(=O)O)c3cc(C)ccc3C)cc21 (stereo unspecified)	none
Cc1nn(C)cc1CN1CCC(CO)(CCOc2ccccc2)CC1	697 NFkB inh 43.1 | 697 NFkB conf inactive
COc1ccc(C(=O)N/N=C/c2cc3ccccc3[nH]c2=S)cc1	697 NFkB inh 36 | 697 NFkB conf inactive
O=C(Cc1ccccc1[N+](=O)[O-])NCc1ccco1	none
COc1ccc(Cc2nc(-c3ccc(NC(=O)c4cccnc4)cc3)no2)cc1	697 NFkB inh 51, Beta cell apopt 107 | 697 NFkB conf 33
CCC(=O)N(C1=C(NC)C(=O)c2ccccc2C1=O)C(C)C	697 NFkB inh 52 | 697 NFkB conf 47
CCCCCN(C(=O)CCC(=O)OCc1cccc(Br)c1)c1c(N)n(CCCC)c(=O)[nH]c1=O	697 NFkB inh 35 | 697 NFkB conf inactive
Cc1csc(NC(=O)CCc2c(C)nc3cc(-c4ccc(Cl)cc4)nn3c2C)n1	697 NFkB inh 42 (no result: Calb FLC) | 697 NFkB conf 42
Cc1ccc(CNS(=O)(=O)c2ccc(-n3cccn3)cc2)cc1	none (no result: 697 NFkB inh, Beta cell apopt, Jurkat NFkB inh, Calb FLC)
Cc1cccc2cc(/C=N/Nc3ccc(C(=O)O)cc3)c(Cl)nc12	none | 697 NFkB conf inactive
Cc1nc(/C=C/c2ccccc2)[nH]c(=O)c1-c1ccccc1	Calb FLC inconclusive | 697 NFkB conf inactive
CC1(c2ccccc2)NC(=O)N(CC(=O)Nc2ccc(N3CCOCC3)cc2N2CCOCC2)C1=O (stereo unspecified)	none
Nc1nn(-c2ccccc2)c(N)c1N=Nc1ccc2c(c1)OCO2	none | 697 NFkB conf inactive
CC(=O)NC(c1cccc(F)c1)c1nc(/C=C/c2ccccc2)cs1 (stereo unspecified)	none (no result: 697 NFkB inh, Beta cell apopt, Jurkat NFkB inh, Calb FLC)
O=[N+]([O-])c1ccc(Sc2ncccn2)c([N+](=O)[O-])c1	697 NFkB inh 40.0 | 697 NFkB conf inactive
O=C(NCC1COc2ccccc2O1)C1CCN(S(=O)(=O)c2ccc(Cl)cc2)CC1 (stereo unspecified)	none (no result: Calb FLC)
CC(C)CSc1nnc2c(n1)[nH]c1ccccc12	none | 697 NFkB conf inactive
c1ccc([C@H]2CN3C(=N2)Sc2ccccc23)cc1	none (no result: Calb FLC) | 697 NFkB conf inactive
Cc1c(O)ccc(/C=N/Nc2ncccc2[N+](=O)[O-])c1O	none | 697 NFkB conf inactive
CCOc1ccc(-c2cc(CCCC(=O)NCCc3ccc(OC)c(OC)c3OC)no2)cc1	697 NFkB inh 37 | 697 NFkB conf inactive
COc1cccc(-c2noc(CCC(=O)NCCc3ccccc3)n2)c1	697 NFkB inh 49 | 697 NFkB conf 49
CCN(CC)CCOC(=O)c1ccc(NC(=O)CCCN2C(=O)S/C(=C/c3ccc(OC)cc3)C2=S)cc1	697 NFkB inh 52.3 | 697 NFkB conf 60.2
COc1cccc(/C=C2\SC(=S)N(CCCC(=O)NC3=NCCS3)C2=O)c1	697 NFkB inh 42.1 | 697 NFkB conf 50.7
O=C(C1CCN(CCc2ccccc2)CC1)N1CCOCC1	none (no result: 697 NFkB inh, Beta cell apopt, Jurkat NFkB inh, Calb FLC)
CCN(CC(=O)NCc1cccs1)CC(=O)Nc1cccc(S(N)(=O)=O)c1	none (no result: Beta cell apopt, Calb FLC)
Cc1cccc(NC(=O)c2ncn3c2C(=O)NC[C@H]3C)c1	none (no result: 697 NFkB inh, Beta cell apopt, Jurkat NFkB inh, Calb FLC)
O=C(O)CC1(CC(=O)Nc2ccc3ccccc3n2)CCCCC1	none
COCCn1c(-c2ccc(Cl)cc2Cl)nc2c(c(=O)c3ccccc3n2C)c1=O	697 NFkB inh 41.0 | 697 NFkB conf inactive

Bioassay records as filed in PubChem.
